Pf growth 96h = Primary qHTS for delayed death inhibitors of the malarial parasite plastid, 96 hour incubation | P. falciparum luciferase reporter growth, 96 h | actives 6.9% (n = 320,000) | Potency, µM (doses to about 28.7 µM), for inactives: top-dose activity change, negative = inhibition, most hits filed as inhibitors; note: potency is the fitted concentration of half-maximal effect
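Two-generation exposure (96 h) targets delayed-death phenotype. Reporter parasites carrying integrated firefly luciferase, in red cells at 2% hematocrit and 0.05% parasitemia final, kept at 37 C, 5% CO2; luminescence loss indicates inhibition.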
Pf growth 48h = Primary qHTS for delayed death inhibitors of the malarial parasite plastid, 48 hour incubation; P. falciparum luciferase growth in erythrocytes, 48 h; Potency, µM (titrated, usually from 28.7 µM), inactives show at the highest dose activity change, negative = inhibition, most hits filed as inhibitors; actives 5.9% (n = 310,000); AID 504832, 2011; note: potency is the fitted concentration of half-maximal effect
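Luciferase-expressing P. falciparum in infected erythrocytes (2% hematocrit, 0.1% parasitemia final) in RPMI 1640/0.5% Albumax were exposed to compound for 48 hours at 37 C, 5% CO2; growth read as luminescence.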
FBPA Giardia inh = qHTS Assay for Inhibitors of Fructose-1,6-bisphosphate Aldolase from Giardia Lamblia; Potency, µM (titrated, usually from 59.6 µM), inactives show top-dose activity, negative = inhibition, hits mostly inhibitors; A8B2U2; actives 0.71% (n = 290,000); purified Giardia FBPA; AID 2451, 2010; note: potency is the fitted concentration of half-maximal effect; nearly all actives have a fitted effect of over 55% in size
Target sequence (A8B2U2 whole entry, looked up): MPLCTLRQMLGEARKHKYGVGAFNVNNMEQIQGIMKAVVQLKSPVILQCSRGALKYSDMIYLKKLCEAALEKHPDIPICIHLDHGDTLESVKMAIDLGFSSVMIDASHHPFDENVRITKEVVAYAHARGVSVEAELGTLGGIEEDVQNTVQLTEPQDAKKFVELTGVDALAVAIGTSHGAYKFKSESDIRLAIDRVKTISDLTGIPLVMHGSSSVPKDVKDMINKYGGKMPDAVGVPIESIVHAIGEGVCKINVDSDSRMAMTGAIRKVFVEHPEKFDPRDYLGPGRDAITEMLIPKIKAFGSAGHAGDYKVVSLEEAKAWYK
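40 nM FBPA preincubated 10 min at RT with compound (up to 57.5 uM final), then substrate plus GAPDH/TPI/NAD/arsenate coupling and diaphorase/resazurin added. Fluorescence read after 20 min at RT, 525/598 nm.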
HCMV antiviral = qHTS Assay for inhibitors of the human cytomegalovirus (HCMV). HFF cells, HCMV-luciferase reporter, 72 h; active compounds read low. activity change, negative = inhibition, % at 57.5 µM. actives 4.5% (n = 410,000). AID 1259415, 2018; in the data active = activity change below about -60%; inconclusive = no clear call, values can overlap the other calls; inactive = above about -39%
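Human foreskin fibroblasts infected with luciferase-reporter HCMV at MOI 1 PFU/cell, compounds at two doses. Luciferase measured 72 h post infection; normalized to buffer-only basal and Salinomycin (10uM) controls.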
Sm TGR block = qHTS Assay for the Inhibitors of Schistosoma Mansoni Peroxiredoxins | actives 3% (n = 360,000) | AID 485364, 2010 | purified TGR, DTNB reduction, TNB absorbance 405 nm | Potency, µM (titrated, usually from 114 µM), inactives show top-dose activity change, negative = inhibition, hits mostly inhibitors | Schistosoma mansoni thioredoxin glutathione reductase (TGR), Q962Y6; note: potency is the fitted concentration of half-maximal effect; nearly all actives have a fitted effect of over 60% in size
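TGR 20 nM + NADPH 100 uM (dispensed conc.), cpd preinc 15 min RT; start with NADPH (500 uM addition) then DTNB (15 mM addition). Kinetic TNB absorbance, 405 nm filter. Four-parameter Hill fit across titration.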
Starred values were filed as active, the others as inactive; ? = inconclusive; / = no result given; [ ] = remark or other dose. An excerpt weighted towards active compounds, which were near 14% of everything screened. Unless noted, calls come from the whole dose curve; as a rule, active = well fitted curve in the direction sought with a large enough effect; inconclusive = small, poorly fitted or top-dose-only effect, or another doubt; inactive = no such curve, though single readings can be large; an effect the other way counts as inactive or inconclusive. % is set by controls: 0 for no effect and ±100 for the full control effect.

SMILES | Pf growth 96h | Pf growth 48h | FBPA Giardia inh | HCMV antiviral | Sm TGR block
COc1ccc(-c2cn(-c3ccc(C)cc3C)c(=O)[nH]2)cc1OC | ? | 9.7% | -3.3% | -30.7 | 11.2µM*
CCOc1ccccc1NS(=O)(=O)c1cnc(N)nc1 | / | / | / | -3.2 | -9.8%
COc1ccc(-c2cc(-c3ccccc3)nc(SCC(=O)Nc3ccccc3C)c2C#N)cc1 | / | / | / | 8.7 | -0.4%
Cc1ccc(-c2c[n+](CC(=O)OCc3ccccc3)c3n2CCC3)cc1 | 15.8% | 20.1% | 1.7% | -26.9 | -18.3%
CC(=O)c1cccc(-c2cnc3ccc(-c4cccc(Oc5ccccc5)c4)nn23)c1 | / | / | / | -7.8 | /
COc1ccc2nc(-c3ccccc3)nc(SCC(=O)NCC3CCCO3)c2c1 (centres undefined) | 65.5% | ? | 11.4% | -38.1 | 1.7%
CN(C)S(=O)(=O)c1ccc(N2CCCC2)c(C(=O)Nc2ccccc2)c1 | 2.5% | -10.7% | / | -67.4* | -2.1%
CCN1CC2=C(OC(N)=C(C#N)C2c2cccs2)/C(=C/c2cccs2)C1 (centres undefined) | 54.0% | 11.7µM* | ? | 2.3 | 35.5µM*
CCOC(=O)c1c(NC(=O)COC(=O)c2ccccc2NC)sc(C(=O)N(C)C)c1C | 5.22µM* | ? | / | -12.3 | -4.7%
CCN(CC)S(=O)(=O)c1ccc(N2CCN(C)CC2)c(NC(=O)COc2ccc(F)cc2Cl)c1 | ? | 10.4µM* | / | -39.0 | -14.0%
COCC(C)N1CCC(Oc2ccc(C(=O)NCc3ccccn3)cc2)CC1 (centres undefined) | 11.7µM* | 11.1% | 6.6% | 18.4 | 1.9%
COc1ccc(C2=NO[C@@H]3C(=O)N(c4ccc(C)cc4C)C(=O)[C@H]23)cc1OC | 12.9%[5.75 µM] | -5.9% | 10.6% | -28.1 | 11.2µM*
COC(=O)C1=C(C)NC(=S)NC1c1ccc(OC(=O)c2ccco2)cc1 (centres undefined) | ? | 17.8% | 18.5% | 2.4 | 0.0%[57.1 µM]
Cc1ccc(C(=O)N2CCN(Cc3ccc4c(c3)OCO4)CC2)cc1S(=O)(=O)N1CCOCC1 | 10.4µM* | ? | 2.7% | ? | -26.5%
O=C(COc1ccc(-c2nnco2)cc1)NCc1ccccc1Cl | ? | -3.9% | 3.1% | -23.9 | -4.0%
Cc1ccc(Cn2c(C(=O)O)c(CNCc3ccccc3Cl)c3ccc(C)cc32)cc1 | / | / | / | 14.2 | -4.9%
COc1ccc(OC)c(NC(=O)CCc2c[nH]c3ccccc23)c1 | 12.6% | 4.2% | -3.6% | -16.4 | 6.8%
Cc1cccc(NC(=O)CN2C(=O)N/C(=C/c3cc(C)n(C)c3C)C2=O)c1 | 19.0% | -14.9% | -10.9% | -9.4 | 25.1µM*
Cn1cc(C=CC(=O)O)c2nccnc21 | / | / | / | -61.7* | /
O=C(O)C1CCCCC1C(=O)Nc1ccc(S(=O)(=O)N2CCCC2)cc1 (centres undefined) | 17.2% | 22.7% | / | 62.0 | -1.0%
O=C(Nc1ccncc1)c1cccn(Cc2ccccc2)c1=O | ? | 13.0% | 1.8% | -74.7* | ?
CSc1ncc(/C=C2/C(=O)NC(=O)N(C3CCCCC3)C2=O)cn1 | ? | 4.9% | 4.8% | 196.0 | 5.01µM*
CCCn1nc(NC(=O)c2ccco2)c2cc3cc(C)ccc3nc21 | -29.5% | ? | -25.5% | 28.0 | 11.2µM*
COc1cc2nc(Nc3cccc(F)c3)nc(N)c2cc1OC | ? | 0.415µM* | -15.0% | 10.8 | -2.3%
CCN(C[C@H]1N[C@@](CC)(C(=O)OC)[C@H]2C(=O)N(Cc3ccccc3)C(=O)[C@@H]12)C(=O)COc1ccccc1 | / | / | / | 0.1 | /
Cn1cccc1/C=C1\C(=O)NC(=O)N(Cc2ccco2)C1=O | 2.1% | -13.7% | 0.1% | ? | 39.8µM*
CN(CC(=O)NC1(C)CCS(=O)(=O)C1)S(=O)(=O)c1ccc(Cl)cc1 (centres undefined) | 7.5% | ? | / | 26.1 | 1.5%
CN(C)Cc1c(O)ccc2c1O/C(=C\C=C\c1ccccc1)C2=O | -7.6% | 1.65µM* | -7.7% | -65.0* | 11.2µM*
CC1(C)Cc2nc3sc4c(=O)n(CC(=O)NCc5ccccc5)cnc4c3cc2CO1 | 0.0% | 29.3% | 1.8% | 71.7 | 1.1%

Assay outcomes from PubChem.
